The list is not random: actives were taken first. Their share in the collection is about 11%.
ALDH1A1 block: qHTS Assay for Inhibitors of Aldehyde Dehydrogenase 1 (ALDH1A1); Aldehyde dehydrogenase 1A1 (Homo sapiens), P00352; Purified ALDH1A1, NADH fluorescence, propionaldehyde substrate; Potency, µM (titrated, usually from 75.3 µM), for the others: at the top dose activity, negative = inhibition, actives largely listed as inhibitors; 7.3% of 220,000 active; AID 1030, 2008;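 further: potency means the concentration at half of the fitted maximal effect; plate controls were no enzyme wells and a reference inhibitor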
Target sequence (P00352 whole entry, looked up): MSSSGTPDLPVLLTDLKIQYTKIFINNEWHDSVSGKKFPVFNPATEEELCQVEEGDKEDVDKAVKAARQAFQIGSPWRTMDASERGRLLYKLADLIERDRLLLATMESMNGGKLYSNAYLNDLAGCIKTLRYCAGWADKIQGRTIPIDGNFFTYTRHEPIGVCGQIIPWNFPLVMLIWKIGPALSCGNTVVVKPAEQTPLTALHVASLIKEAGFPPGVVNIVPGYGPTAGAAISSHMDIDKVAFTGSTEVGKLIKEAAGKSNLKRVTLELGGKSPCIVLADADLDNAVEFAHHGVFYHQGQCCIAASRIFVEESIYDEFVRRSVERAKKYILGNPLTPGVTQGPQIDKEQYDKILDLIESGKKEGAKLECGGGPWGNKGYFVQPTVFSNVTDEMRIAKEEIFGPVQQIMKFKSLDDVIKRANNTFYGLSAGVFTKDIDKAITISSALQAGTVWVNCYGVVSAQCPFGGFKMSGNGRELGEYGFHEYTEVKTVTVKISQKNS
PNC assembly inh: High Content Assay for Compounds that inhibit the Assembly of the Perinucleolar Compartment; AID 2417, 2010; activity change (PNC), negative = inhibition, % at 10 µM; PC3M PTB-GFP, PNC prevalence imaging, 16 h; stronger effect = lower value; 3.1% of 140,000 active;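 active means readout at or below -70, meaning at least 70% loss of cells showing the perinucleolar compartment, a nuclear body marking cancer cells; inconclusive means readout between -30 and a set limit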;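 further: plate controls were DMSO wells for no effect and camptothecin positive control wells for full effect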
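Compounds are pinned in duplicate onto adhered PC3M cells stably expressing GFP-tagged PTB and incubated 16 h at 37 C. Cells are then fixed, nuclei stained with Hoechst, and PNC-positive cells counted.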
HPGD inh: qHTS Assay for Inhibitors of HPGD (15-Hydroxyprostaglandin Dehydrogenase); 15-hydroxyprostaglandin dehydrogenase [NAD(+)] (Homo sapiens), P15428; purified HPGD, NADH fluorescence kinetic, PGE2 substrate; Potency, µM, for the others: at the highest dose activity change, negative = inhibition, hits mostly inhibitors; 4.3% of 150,000 active; AID 894, 2007; further: potency means the concentration at half of the fitted maximal effect
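20 nM HPGD preincubated 15 min at room temperature with compound in 50 mM Tris-HCl pH 8, 0.01% Tween 20. Started with 1 mM NAD+ and 30 uM prostaglandin E2; NADH fluorescence (360/450 nm) read 5 times over 30-s intervals, last minus first.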
JMJD2E inh: qHTS Assay for Inhibitors of Human Jumonji Domain Containing 2E (JMJD2E); 1.6% of 230,000 active; Potency, µM (series often up to 57.1 µM), for inactives: top-dose activity change, negative = inhibition, actives largely listed as inhibitors; JMJD2E catalytic domain, FDH-coupled NADH fluorescence (FDH is formaldehyde dehydrogenase); Lysine-specific demethylase 4E (Homo sapiens), B2RXH2;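 further: potency means the concentration at half of the fitted maximal effect; 0% = wells with enzyme and -100% = buffer wells without enzyme; nearly all actives have a fitted effect of over 50% in size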
* marks the source's active call; other numbers are inactive results; ? = inconclusive; / = not tested or not shown; [ ] = dose if it differs, or a comment. Unless noted, the call rests on the fitted dose curve; in most records, active means well fitted inhibition curve with a large enough effect (not every such curve was filed as active); inconclusive means small, poorly fitted or top-dose-only effect, or another doubt; inactive means no such curve, though single readings can be large or run the other way. Unless noted, on the % scale 0 is the no-effect control and ±100 the full control effect.

SMILES	ALDH1A1 block	PNC assembly inh	HPGD inh	JMJD2E inh
CCOC(=O)c1sc2nc3c(SCCC#N)cc(C(=O)c4cc(F)ccc4O)cn3c(=O)c2c1C	-12%	-14	-11%	?
CCn1c(SCC(=O)N2CCCc3ccccc32)nnc1-c1ccco1	22µM*	-9	-11%	5%
O=C(Nc1cccc(F)c1)N1CC[C@@]2(CCCN(C(=O)c3ccco3)C2)C1	?	/	5%	/
COCCCNC(=O)CNC(=S)N(Cc1ccccc1F)C1CCCCC1	14µM*	9	-4%	5%
CCOC(=O)CCC(=O)Nc1ccc(S(=O)(=O)N2CCCCC2)cc1	-8%	/	/	8%
O=C(CCCCn1c(=O)c2ccccc2n(Cc2ccccc2F)c1=O)NC1CCN(Cc2ccccc2)CC1	3%	/	/	-13%
CC(C)NC(=O)N1CC2(CCN(C(=O)c3ccco3)CC2)C1	?	/	-5%	/
NC(=S)N/N=C/c1c(O)ccc2ccccc12	/	/	/	7.1µM*
COc1ccc(OC)c(S(=O)(=O)N2CCC(C(=O)NCCC3=CCCCC3)CC2)c1	22µM*	-100*	-10%	-8%
CSc1ccc(/C=C2/C(C)=C(CC(=O)O)c3cc(F)ccc32)cc1	-4%	/	-17%	/
COc1ccccc1CNC(=O)CSc1ccc(C)cc1	1%	?	14µM*	2%
C[C@@]12CC[C@@H]3[C@@H](CC[C@H]4C[C@@H](O)CC[C@]43C)[C@H]1CC[C@@H]2c1cc(C(F)(F)F)n[nH]1	3%[13.5 µM]	/	-2%	/
CN1CCN(C(=O)c2ccc(-n3c(=O)c(=O)[nH]c4ccccc43)cc2)CC1	-13%	/	-2%	/
COc1ccc(CN=C2NN=C(c3cccc(OC)c3)CS2)cc1	8.9µM*	/	/	-1%
O=C(Cc1coc2cc3c(cc12)CCC3)NC1CCCCCCC1	0%	-23	14µM*	2%
COCCOC(=O)c1c(C)oc2ccc(O)c(CN3CCC(C)CC3)c12	8%	-110*	4%	-10%
Cc1cc(C)c2sc(NNC(=O)c3ccc(S(=O)(=O)N4CCc5ccccc5C4)cc3)nc2c1	2%	42	-17%	13µM*
O=C(NCc1ccccn1)C(=O)N/N=C/c1ccccc1O	/	/	/	6.3µM*
CCCCCC1CC(CC(=O)O)C(=O)O1 (stereo unspecified)	3%	-13	-9%	-4%
NNC(=O)c1ccc(NS(=O)(=O)c2ccc(Br)cc2)cc1	/	/	/	2%
C[n+]1c2n(c3ccccc31)N=C(c1ccc(-c3ccccc3)cc1)CS2	-15%	/	/	-10%
COC(=O)CCC/C=C1/SCC(NC(=O)c2ccccc2)/C1=N/O (stereo unspecified)	-14%	/	/	1%
CCCCn1c(SCC(=O)NCc2ccco2)nc2cc(S(N)(=O)=O)ccc21	14µM*	27	?	1%
CC(C)c1ccc(/C=C2\C=C(c3ccc4ccccc4c3)OC2=O)cc1	8%[13.5 µM]	/	-8%	/
CC(/C=N/n1c(-c2ccc(C)cc2)n[nH]c1=S)=C\c1ccco1	?	-5	2.5µM*	-1%
SMILES	ALDH1A1 block	PNC assembly inh	HPGD inh	JMJD2E inh
N#C/C(=C\c1ccc(O)cc1)C(=O)N1CCCC1	?	/	/	-8%
CN(C)/C=N/S(=O)(=O)c1ccc(Cl)c(Cl)c1	8%	/	/	-6%
COc1cccc(/C=N/NC(=O)c2cc3cc([N+](=O)[O-])ccc3s2)c1O	19%	?	28µM*	?
CCn1c(=O)c([N+](=O)[O-])c(NCCc2ccccc2)c2ccccc21	?	?	16µM*	-1%
CS(=O)(=O)Nc1cccc(-c2ccc3ncnc(NCc4cccnc4)c3c2)c1	6%	/	25µM*	?
COc1ccc(-c2nc3cnc(N4CCNCC4)nc3n(CCC#N)c2=O)cc1	?	/	-28%	/
Cc1ccc(S(=O)(=O)NCC2CCC(C(=O)NCc3ccccn3)CC2)cc1 (stereo unspecified)	7.9µM*	/	/	0%
C=CCN=C1SCC(=O)N1S(=O)(=O)c1ccc(C)cc1	?	60	-11%	0%
CCN(CC)c1ccc(CNc2ccc(Br)cn2)cc1	7.1µM*	-14	-19%	?
CCC(C)(c1nnnn1-c1c(C)cccc1C)N(N=O)c1ccccc1Cl (stereo unspecified)	13%	-12	-1%	3%
O=C(c1ccccc1)N(Cc1nc2ccccc2c(=O)[nH]1)C1CCCCC1	3.5µM*	/	/	-17%
COc1ccc(C(=O)CN2C(=O)c3ccccc3S2(=O)=O)cc1	/	/	/	3%
Cc1nnc(N/N=C/c2ccc(-c3ccc(Br)cc3)o2)n1N	7.9µM*	/	/	5.6µM*
O=C1CC[C@H](NC(=O)c2ccccc2)C(=O)N1	10%[13.5 µM]	/	-11%	/
COc1ccc(C2=NCC(CSc3nnnn3C)S2)cc1 (stereo unspecified)	?	5	-18%	?
CC1CCN(C(=O)N2c3ccccc3Sc3ccccc32)CC1	6%	-17	-7%	0%
CCc1nnc(NC(=O)c2c(O)c3cccc4c3n(c2=O)CC4)s1	5%	3	-18%	-19%
NC(=NCCC[C@H](N)C(=O)O)NO	-7%	/	3%	-4%
COc1cc(CN2CC(=O)N(c3ccc(C)c(C)c3)C2=S)cc(OC)c1OC	-14%	60	-9%	-2%
COC(=O)c1oc(-c2ccc(Cl)cc2)nc1C	25µM*	/	/	-10%
Cc1ccccc1N1CC(C(=O)Nc2nnc(SCC(=O)Nc3nccs3)s2)CC1=O (stereo unspecified)	16µM*	4	-29%	1%
Oc1cccc(-c2nc3ccccc3s2)c1	-7%	?	-12%	1%
O=C(NC1CCCCC1)c1sc(=S)n2c1[nH]c(=O)c1ccccc12	3.2µM*	21	13µM*	4%
COc1cccc(C(=O)Nc2cccc(-c3nnc(-c4ccco4)o3)c2)c1	?	-2	20µM*	-6%
C[C@@H](CC(=O)O)[C@@H](N)C(=O)O	4%	/	2%	-8%
O=C(NCC(F)(F)F)Nc1cccnc1	7%	-100*	-19%	1%
Fc1ccccc1CN1CCCCCCC1	14µM*	?	-7%	-3%
COc1cccc(/C=N/NC(=O)c2cc3c(OC)c(OC)ccc3[nH]2)c1OC	?	-84*	?	-1%
C(/CCc1ccccc1)=N\n1cnnc1	8%	-100*	-6%	-9%
O=C(NC1CCCCC1)N1CCN(C(c2ccccc2)c2ccccc2)CC1	8%	28	-20%	5%
